Test results reported in PubChem BioAssay AID463173 (ICCB-Longwood Screening Facility, Harvard Medical School, 2010).
The whole screen tested about 52,000 compounds, of which about 4,300 (8.3%) were called active. The sample as a whole holds a higher share of actives than the screen did. A number with no mark means an inactive call. Rule as the data show it: active = survival mostly below about 52% (no sharp cut-off); inactive = mostly above about 56%.

Each molecule was assayed on DeltatarO mutant (assay: S. aureus survival, RN4220 and DeltatarO strains – OD600, teichoic acid synthesis inhibitors, primary screen (AID 463173)). Settings: S. aureus RN4220 wild type/DeltatarO growth, OD600, 18 h, active compounds read low, screened at 18.75 µg/mL (by protocol).
In the case of `O=C(Nc1ccccc1C(F)(F)F)n1ncc2cc(Cl)ccc21`, the survival is reported as 104%. Work on `CCOC(=O)c1cc(C)n(CC2CCC(C(=O)Nc3ccc(C)cc3)CC2)c1C` (stereo unspecified) yielded a survival of 98%. `CC(=O)Nc1c(C)nn(-c2ccccc2)c1N1CCC(C(=O)Nc2ccc(C)cc2Cl)CC1` showed a survival of 72%. In the case of `Cc1ccc(NC(=O)C(c2ccccc2)N2Cc3ccccc3C2=O)cc1Cl` (stereo unspecified), the survival is reported as 75%. `Cc1cc(C)cc(N2C(=O)CSC23C(=O)N(CC(=O)Nc2ccc(F)cc2F)c2ccccc23)c1` (stereo unspecified) showed a survival of 99%. For `COc1ccc(NC(=O)Cn2c(=O)n(Cc3nc(C)no3)c(=O)c3cc4c(cc32)OCO4)cc1`, the survival was 99%. `CCOC(=O)c1c(NC(=O)c2cc(=O)c3c(C)cc(C)cc3o2)sc2c1CCC2` was tested, and the survival was 61%. `Cc1ccc(C(=O)Nc2ccc(-n3c(C)nc4ccccc4c3=O)cc2)cc1[N+](=O)[O-]` gave a survival of 117%. In the case of `Cc1ccc(-n2nc3ccc(NC(=O)c4cc5ccccc5o4)cc3n2)cc1`, the survival is reported as 70%. In the case of `Cc1ccc(-c2noc(CN(C(=O)COc3cc(C)cc(C)c3C)C(C)C)n2)cc1`, the survival is reported as -3% (active). For `COc1ccc(CNC(=O)c2cc3c(=O)n(Cc4cccs4)ccc3nc2C)cc1`, the survival was 37% (active). `O=C(Cn1cc(C(=O)c2cccs2)c2ccccc21)Nc1ccc(Br)cc1` gave a survival of 127%. In the case of `CCCOc1ccc(CNC(=O)c2oc3ccc4c(c3c2C)C(=O)CC(C)(CC)O4)cc1` (stereo unspecified), the survival is reported as 68%. For `CCc1ccc(C(=O)c2cn(CC(=O)Nc3ccc(C)c(C)c3)c3ccccc3c2=O)cc1`, the survival was 108%. `COC(=O)c1ccc(NS(=O)(=O)c2ccc3[nH]c4c(c3c2)CCCC4)cc1` was tested, and the survival was 6% (active). `Cc1ccc2nc(NC(=O)c3ccc(S(=O)(=O)N4CCC(C)CC4)cc3)sc2c1` was tested, and the survival was 93%. `CCCn1c2c(c(O)c(C(=O)Nc3ccccc3F)c1=O)CCCC2` was tested, and the survival was 93%. Work on `CCOc1ccccc1CNC(=O)c1ccc(NC(=O)N2CCSc3ncccc32)cc1` yielded a survival of 79%. `COc1ccc(NC(=O)CC2C(=O)N(c3cccc(OC)c3)C(=O)N2Cc2cccnc2)cc1` (stereo unspecified) showed a survival of 94%. Molecule `O=S(=O)(CCN1CCOCC1)c1ccc(Oc2ccc(S(=O)(=O)CCN3CCOCC3)cc2)cc1` has a survival of 70%. For `CCc1[nH]nc2c1C1(C(=O)Nc3ccc(Cl)cc31)C(C#N)=C(N)O2` (stereo unspecified), the survival was 78%. For `COc1ccc(NC2SC(=O)N(c3ccccc3)C2=O)cc1` (stereo unspecified), the survival was 105%. With `C=CCn1c(=O)[nH]c2c1c(=O)n(C)c(=O)n2C` the survival was 80%. Molecule `CCC(Sc1nncn2c1cc1oc(C)cc12)C(=O)Nc1ccc(F)cc1` (stereo unspecified) has a survival of 54%. For `Cc1ccc(CN(Cc2ccco2)C(=O)c2oc3cc(Br)ccc3c2C)cc1`, the survival was 43% (active). `CCOc1ccccc1CNC(=O)CN(c1ccc(C)cc1)S(=O)(=O)N(C)C` gave a survival of 70%. For `Cc1cc(N2CCC(C)CC2)nc2ccc(NC(=O)CCC(=O)N3CCN(c4cccc(C(F)(F)F)c4)CC3)cc12`, the survival was 31% (active). `Cn1cc(C(=O)N2CCN(c3cccc(C(F)(F)F)c3)CC2)c2c3ccccc3n(C)c2c1=O` was tested, and the survival was 20% (active). `CCc1ccc(Nc2ncnc3sc4c(c23)CCCC4)cc1` showed a survival of 72%. Molecule `CC(C)(C)c1ccc(OCCSc2nc(-c3cccs3)nc3cc(=O)[nH]n23)cc1` has a survival of 78%. With `O=C(Cc1ccccc1)Nc1sc2c(c1C(=O)Nc1ccccc1Cl)CCC2` the survival was 34% (active). With `COc1ccc(C)cc1NC(=O)C1CCC(CNS(=O)(=O)c2ccc3c(c2)CCCC(=O)N3)CC1` (stereo unspecified) the survival was 67%. In the case of `COc1ccccc1NC(=O)Cn1c(=O)n(Cc2ccccc2)c(=O)c2ccccc21`, the survival is reported as 75%. `COc1cc(NC(=O)CCN2CCN(c3ccccc3)CC2)cc(OC)c1` showed a survival of 150%. Work on `COc1ccc(NC(=O)c2coc(C)c2)cc1` yielded a survival of 82%. `COc1ccc(CCNS(=O)(=O)c2cc(-c3onc(C)c3C)ccc2OC)cc1OC` was tested, and the survival was -1% (active). `CCOC(=O)c1ccc(N2C(=O)c3n[nH]c(-c4ccco4)c3C2c2cccc(O)c2)cc1` (stereo unspecified) was tested, and the survival was -8% (active). With `COCCCNc1nc2cc(OC)c(OC)cc2c2nc(-c3ccccc3)nn12` the survival was 47% (active). With `CCN(CC)c1ccc(/C=C2/SC(=O)NC2=O)cc1` the survival was 34% (active). For `CCc1ccccc1NC(=O)Nc1c(C)n(C)n(-c2ccccc2)c1=O`, the survival was 88%. `Cc1cc(=O)n2nc(N3CCC(C(=O)NCc4ccccc4Cl)CC3)sc2n1` gave a survival of 87%. `O=C(Nc1ccccc1Cl)N1CCc2ccccc2C1` gave a survival of 91%. With `CCc1ccc(NCc2cc3cc4c(cc3n(CC(=O)Nc3ccccc3Cl)c2=O)OCO4)cc1` the survival was 73%. `CCc1ccccc1NC(=O)C1CCC(CNS(=O)(=O)c2ccc3c(c2)CC(C)N3C(C)=O)CC1` (stereo unspecified) showed a survival of 91%. In the case of `CC(C)Cn1c(-c2cccc(Br)c2)nc2ccccc21`, the survival is reported as 21% (active). For `COc1cccc(CC(=O)Nc2ccc(-c3nc4ccccc4s3)cc2)c1`, the survival was 0% (active). `CCc1ccc(-c2[nH]nc3nc(-c4ccc(OC)cc4)cc(C(=O)NCCc4ccc(OC)c(OC)c4)c23)cc1` was tested, and the survival was 81%. `COc1cc2cc(C)c(SCC(=O)N3CCN(C(=O)c4ccco4)CC3)nc2cc1OC` showed a survival of 73%. Work on `O=C(CC1CCCCC1)Nc1ccccn1` yielded a survival of 73%. `Cc1cc(C)nc(SCC(=O)Oc2ccc3oc(=O)cc(C)c3c2)n1` was tested, and the survival was 95%. Molecule `COc1ccc(-n2ccnc(NCc3cccs3)c2=O)cc1OC` has a survival of 85%. In the case of `COc1cccc(N2CC(NC(=O)CCCc3ccccc3)CC2=O)c1` (stereo unspecified), the survival is reported as 69%. In the case of `COc1ccccc1NC(=O)CCn1cnc2ccccc2c1=O`, the survival is reported as 92%. `Cc1ccccc1OCCSc1nnc(-c2cccs2)o1` was tested, and the survival was 106%. In the case of `Cc1cccc(NC(c2nnc(-c3ccccc3)o2)c2ccc(F)cc2Cl)c1C` (stereo unspecified), the survival is reported as 61%. Work on `CCc1cc(C=Nc2ccccc2)c(O)s1` yielded a survival of 98%.
